# Where “and” joins values, the source holds several entries; their conditions need not be identical. Equal entries are not always repeated. In all, about 4,800 compounds went through this assay and about 420 (8.8%) showed an effect of 50% or more. Only a selection was taken, and strong results are over-represented in it overall.
# Test system: Plasmodium falciparum
# Assay: Confirmatory screen in NF54 nanoGlo assay, in single point, at 2uM, 72h
# Type: functional, Erythrocyte
# Conditions: timepoint 72 hour
Compound,% Inhibition [%],% Inhibition (2 µM)
COc1ccc(CNC(=O)N2C[C@H](C)OC3(CCCCC3)C2)cc1OC(F)F,-8,–
Cc1ccc(Oc2ccccc2CNC(=O)[C@@H]2CCC(=O)N2)cc1,-6,–
CN(CC#N)C(=O)c1ccc(Br)cc1Br,-12,–
COc1ccc(-c2cc(-c3ccccc3)nc(N3CCC(C)CC3)n2)cc1,50,–
c1ccc(-c2noc(-c3ccc(NC4CCCCC4)nn3)n2)cc1,55,–
Cc1cc(C(=O)Nc2cc(C)nn2C)nc(N(C)C)n1,-1,–
C[C@@H](CNc1nc(-c2ccccc2)nc2nc(-c3ccc(Cl)cc3)oc12)N1CCCCC1,60,–
COc1c2c(cc3c1[C@@H](C#CCOc1ccccc1)[N+](C)(C)CC3)OCO2,75,–
N#Cc1nc(NC(=O)c2cc3c(s2)CCOC3)[nH]c1C#N,3,–
COC(=O)c1cccc(C#Cc2cccc(NC(=O)c3cnc(C)cn3)c2)c1,-19,–
Cc1ccc(/N=C(\N)C(Cl)(Cl)Cl)c(C)c1,-2,–
Cc1ccc[n+](Cc2ccc3ccccc3n2)c1,53,–
CCc1ccc(NC(=O)[C@@H]2CCn3c(C(=O)c4ccccc4)ccc32)cc1,1,–
C=C1C(C)C2C(Cc3c[nH]c4ccccc34)NC(=O)C23C(=O)CC(O)C(O)CC(C)C/C=C/C3C1O (stereo unspecified),44,–
Cn1c(Cc2n[n+]3c(-c4ccccc4)cc(-c4ccccc4)nc3n2C)n[n+]2c(-c3ccccc3)cc(-c3ccccc3)nc12,99,–
COc1ccccc1N(Cc1ccccc1)C1=NC(=[N+](Cc2ccccc2)c2ccccc2OC)c2ccccc21,74,–
Fc1cccc(-n2nc(-c3ccccc3F)cc2-c2ccccc2F)c1,-6,–
CNC(=O)[C@@H]1C[C@H](NCc2cc(OC)c(OC)c(OC)c2)CN1CC(c1ccccc1)c1ccccc1,63,–
O[C@H]1Cc2ccccc2[C@H]1Nc1nc(-c2ccccn2)nc2c1CCNC2,13,–
C[C@H](NC(=O)c1cc(C2CC2)[nH]n1)c1nccs1,-11,–
N[C@@H](CO)c1cccc(Br)c1,7,–
O=S1(=O)CCN(C2CCN(Cc3c(F)cccc3F)CC2)CC1,4,–
O=C(Nc1ccc(F)c(Cl)c1)c1ccn(COc2ccccc2Cl)n1,-6,–
COc1ccc(S(=O)(=O)Nc2c(C)ccc3nsnc23)cc1OC,4,–
CC[C@@]1(C)CCCN(C(=O)Cc2c(C)noc2Cl)C1,84,–
Cc1c(C(=O)c2ccc(Cl)c(Cl)c2)sc2nc3cc(F)c(F)cc3n12,-11,–

Compound,% Inhibition [%],% Inhibition (2 µM)
O=C(c1nc(-c2cccs2)cs1)N1CCN(c2ccccc2)CC1,-15,–
CN(c1ccc(Br)cc1)S(=O)(=O)c1ccc2c(c1)CCN2C(=O)C1CCC1,-7,–
Cn1ncnc1CCNC(=O)NC(C1CCCC1)C1CCCC1,1,–
O=C(NC1CCN(Cc2ccco2)CC1)c1ccco1,-9,–
O=C(c1ccnn1C(F)F)N1N=CC[C@]1(O)C(F)(F)F,-5,–
CCN1C(=O)C[C@H](C(=O)Nc2cnc3ccccc3c2)[C@H]1c1nccn1CC,2,–
CCc1nc2cc(N3CCC(C(=O)Nc4ccc5c(c4)OCO5)CC3)cnc2nc1CC,61,–
Cc1cc(C(=O)Nc2ccc3ccccc3c2)co1,-5,–
O=C(N[C@@H](N1CCCCC1)C(Cl)(Cl)Cl)c1cccnc1,2,–
CCC(CC)c1ccc([C@H]2N(C(=O)c3ccc(C)cc3)CCN2S(=O)(=O)c2ccccc2)cc1,-2,–
CC[n+]1c(/C=C/N(C)c2ccccc2)oc2ccc(-c3ccccc3)cc21,89,–
COc1cccc(C(=O)C[n+]2cc(-c3ccc(Br)cc3)n(C)c2N)c1,-3,–
COc1ccc(C(=O)Cn2nc(C)cc2C)cc1,-4,–
CC(C)(C)OCCON=C(N)c1cccs1,10,–
CNC(=O)Cc1c(Cl)cccc1Cl,1,–
Nc1c(-c2nc3ccccc3[nH]2)c2nc3ccccc3nc2n1Cc1ccccc1F,64,–
COc1ccnc(NCc2ccc(N3CCOCC3)cc2)n1,-3,–
Cc1ccc(NC(=O)CN2CCC3(CC2)NC(c2ccc(OC(F)(F)F)cc2)=NO3)c(C)c1,-5,–
Cc1cc(C#N)cc(C)c1Oc1nc(Nc2ccc(C#N)cc2Br)nc(N)c1Br,-9,–
Cc1c(Cl)c(C(F)(F)F)nn1[C@@H](C)C(=O)NC1CCN(C(C)C)CC1,-4,–
CNC(=O)CCS(=O)(=O)CCCC(=O)Nc1c(C)cc(C)cc1C,-14,–
CC(C)C[C@H](N)C(=O)N1CC2CCCCC2C1 (stereo partly specified),-3,–
CC(C)OC(=O)N(CCOC(=O)Nc1cccc(Cl)c1)CCOC(=O)Nc1cccc(Cl)c1,-15,–
CC(C)n1ccc(CN2CCC[C@H](c3cc(C(F)(F)F)[nH]n3)C2)n1,-9,–
CN1CCC(N2CCC(CN(Cc3ccncc3)Cc3c(F)cccc3Cl)CC2)CC1,23,–
CN(C)c1ccc(-c2nc([C@H]3CCOC3)cs2)cc1,6,–

Compound,% Inhibition [%],% Inhibition (2 µM)
Cc1ccc(CC(=O)N2C[C@H](c3ccccc3)C(c3ccc(Cl)cc3)=N2)cc1,6,–
O=C(Cn1cnc2cc3c(cc21)OCCCO3)N1CCc2ccccc21,0,–
CC(=O)Nc1ncc(Br)cc1C,3,–
CCCn1nc(-n2cnnc2)c(NC(=O)c2ccc3c(c2)OCO3)c1C,-4,–
COc1ccc(CCN2C(=O)CC[C@H]2c2cn(C)c3ccccc23)cc1OC,-1,–
O=C1NC(=O)[C@]2(CCOc3ccc(F)cc32)N1,-3,–
Cc1cc([C@H](Nc2ccccn2)c2cccnc2)c(NC(=O)c2ccccc2)s1,2,–
c1ccc2oc(-c3ccnc4nncn34)cc2c1,-7,–
COC(=O)c1c(NC(=O)[C@H]2CCCN(S(=O)(=O)c3cnn(C)c3C)C2)cnn1C,4,–
COC(=O)c1cc(Cl)c(Cl)cc1N,-6,–
Cc1cccnc1NC(=O)OC(C)(C)C,0,–
CC1CCN(C[C@@H](O)CNc2nnc(C(F)(F)F)s2)CC1,-10,–
CN1CCN(C(=O)C[C@@H]2CCN3C[C@@H]2/C=C\COc2ccccc2CN(C(=O)CC(C)(C)C)CC3=O)CC1,5,–
CCCCCc1c(C)nc2[nH]n(-c3ccccc3)c(=O)c2c1O,-19,–
CC(C)(C)OC(=O)N1C2CCC1CC(CC(=O)NC1CCCC1)C2 (stereo unspecified),8,–
CS(=O)(=O)n1c(CCCc2ccccc2)nc2ccccc21,1,–
CCN(CC)CCCNC(=O)c1ccc(-c2nc(CS(=O)(=O)c3ccccc3)c(C)o2)cc1,-10,–
CC(C)CCn1c(=O)c2sccc2n(CC(=O)N(C)c2ccccc2)c1=O,5,–
COCCN(Cc1nc(C(=O)NC(C)C)cs1)C(=O)Nc1ccc(C(C)C)cc1,4,–
COc1ccc(CCNC(=O)CCCC(=O)NCc2ccccc2)cc1OC,-14,–
CC1CC(C(=O)Nc2[nH]c(=O)ncc2F)CC(C)(C)C1 (stereo unspecified),92,–
Cc1occc1C(=O)NC1(c2ccccc2)CCOCC1,-5,–
CC(C)CC[C@@H](CCNC1CCN(C)CC1)c1ccc(Cl)cc1,80,–
COc1ccc(S(=O)(=O)N(C2CCCCC2)C2CCCCC2)cc1,-11,–
N#C[C@@H](C(=O)NCc1cccnc1)c1nc(-c2ccccc2)cs1,-1,–
Cc1cc(NC(=O)C(=O)Nc2cnn(CCC(C)C)c2C)n(C)n1,-7,–

Compound,% Inhibition [%],% Inhibition (2 µM)
O=C(Nc1ccc(Cl)c(Cl)c1)Nc1ccc(Cl)cc1NC(=O)Nc1ccc(Cl)c(Cl)c1,65,–
COc1cccc(C2C(NC(=O)c3ccoc3)CCN2C2CC2)c1 (stereo unspecified),-10,–
O=C(Nc1ccccc1)N1CCC[C@H]1c1ccncc1,-12,–
O=C(Cn1c(=O)n(Cc2nc(-c3ccccc3)no2)c(=O)c2ccccc21)Nc1cccc(Cl)c1,5,–
CC(C)C(NC(=O)COc1ccccc1)C(=O)NCC(c1ccccc1Cl)c1c[nH]c2ccccc12 (stereo unspecified),69,–
O=S1(=O)NC(c2ccccc2)(c2ccccc2)c2ccccc21,1,–
CNc1nc(N2C[C@H](C)[C@@](O)(C3CC3)C2)nc2c1CCC2,-11,–
c1ccc2cc(-c3ccc4ccccc4n3)ccc2c1,-1,–
CN1CCN(CCc2nc(-c3ccc4cc[nH]c4c3)no2)CC1,-4,–
CC(C)OC(=O)N1C(=O)c2ccccc2NC1(C(F)(F)F)C(F)(F)F,-22,–
COc1ccc(-c2[nH]ncc2C(=O)NCC2CCCCC2)cc1OC,2,–
Cc1nn(C(C)(C)C)c2nc(C3CC3)cc(C(=O)N(C)c3ccccc3)c12,81,–
CC1(C)CCC(Nc2ccc(C(N)=O)nn2)CC1,70,–
Cc1ccc(Cl)c(OCn2ccc(C(=O)Nc3ccc(Br)cn3)n2)c1,-16,–
Cc1cc(S(=O)(=O)NC(=O)c2ccnc(C3CCCC3)n2)c(C)s1,-2,–
NC(=O)CN1CCC2(CC1)NC(c1ccc(OC(F)(F)F)cc1)=NO2,0,–
COc1cccc(-c2nc(C)c(C(=O)Nc3n[nH]c(CC(C)C)n3)s2)c1,–,78% and 70%
CC[C@@H](c1ccncc1)N(C)Cc1cc(-c2ccc(Cl)cc2)no1,-6,–
COc1ccc(N2CCN(c3nccn4nc(-c5cccs5)cc34)CC2)cc1,6,–
COc1cc(C)c2[nH]c3c(c(=O)c2c1)CN(CC(=O)Nc1ccc(F)c(C)c1)CC3,14,–
Cc1cncc(C(=O)N2CC(n3cnnc3C)C2)c1,-19,–
Cc1ccc(-c2nc(CNC(=O)C[C@H]3CNCCO3)[nH]c2-c2ccccn2)cc1,22,–
O=C(Cc1ccc(N(Cc2cccc(F)c2)C(=O)c2cccc(F)c2)cc1)NCCN1CCCCC1,38,–
